Reference: PubChem BioAssay AID720504 (National Center for Advancing Translational Sciences (NCATS), 2013)
Hit rate of the full screen: of about 360,000 compounds, about 10,000 (2.8%) were called active. About 4% were inconclusive and are not listed. The sample holds actives, similar compounds and a random draw of the others, so the mix is not that of the screen. Calls follow the shape of the dose curve; as a rule, active = well fitted inhibition curve with a large enough effect; inconclusive = small, poorly fitted or top-dose-only effect; inactive = flat fitted curve, though single readings scatter.

molecular target: Serine/threonine-protein kinase PLK1 (Homo sapiens) (UniProt P53350); assay: qHTS for Inhibitors of PLK1-PDB (polo-like kinase 1 - polo-box domain): Primary Screen; details: Plk1 PBD binding of FITC phosphopeptide, fluorescence polarization; also: nearly all actives have a fitted effect of over 65% in size; as to Max response, negative = inhibition: series mostly up to about 57 µM
% is scaled to controls: 0 for no effect and ±100 for the full control effect; potency is read from the fitted curve at half-maximal effect.

Chain of Serine/threonine-protein kinase PLK1 (Homo sapiens) (P53350 whole entry, looked up, the tested form may be a part): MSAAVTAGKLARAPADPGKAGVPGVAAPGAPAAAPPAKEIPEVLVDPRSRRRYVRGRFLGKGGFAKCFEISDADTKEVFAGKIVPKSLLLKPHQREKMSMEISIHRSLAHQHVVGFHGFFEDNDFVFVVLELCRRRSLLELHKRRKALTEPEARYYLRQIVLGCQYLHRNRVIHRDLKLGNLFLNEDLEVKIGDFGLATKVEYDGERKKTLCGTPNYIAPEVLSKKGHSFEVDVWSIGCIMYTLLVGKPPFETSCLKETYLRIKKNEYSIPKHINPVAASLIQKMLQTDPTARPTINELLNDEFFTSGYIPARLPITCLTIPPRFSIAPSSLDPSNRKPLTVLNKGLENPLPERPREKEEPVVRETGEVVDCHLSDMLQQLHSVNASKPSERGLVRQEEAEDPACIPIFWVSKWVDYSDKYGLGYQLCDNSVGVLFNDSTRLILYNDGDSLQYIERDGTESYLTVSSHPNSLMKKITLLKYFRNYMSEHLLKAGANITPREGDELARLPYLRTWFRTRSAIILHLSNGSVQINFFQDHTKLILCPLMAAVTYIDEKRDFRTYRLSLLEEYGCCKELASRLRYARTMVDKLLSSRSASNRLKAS

Max response, negative = inhibition, inactive:
O=C(Nc1nnc([C@H]2C[C@H](O)[C@@H](CO)O2)s1)c1cccc(Cl)c1 -11.4%, COc1cc(CNC2CCCC2)c(Br)cc1OCc1ccccc1 -0.667%, Cc1cccc(CNC(=O)c2sc(=O)n(Cc3ccccc3C)c2C)c1 -6.16%, COC(=O)CNC(=O)c1ccc(OC2CCN(C(=O)C3CC3)CC2)cc1 -1.29%, Cc1csc(NC(=O)C2=COCCO2)n1 -3.95%, CN(C(=O)CN1CCN(c2cc(-c3ccc(OCc4ccccc4)cc3)ncn2)CC1)c1ccccc1 2.08%, O=C(Nc1ccc2c(c1)OCCO2)C(C1CC1)N1CCC(Cc2ccccc2)CC1 (stereo not given) 1.88%, Cc1nnc(SCC(=O)N2CCOCC2)[nH]c1=O -7.51%, C=CCOc1ccc(/C=N/n2cncn2)cc1OC -1.5%, O=C1NC[C@H](CCCCN2C[C@H](Cc3ccc(O)cc3)N(CC3CCCCC3)C(=O)C2=O)N(CCc2ccccc2)C1=O -5.25%, COc1cccc(NC(=O)C2(C)CCN2Cc2ccccc2Cl)c1 (stereo not given) 4.24%, Cc1ccc(-c2cnc(C(O)c3cccc(C)c3C)[nH]2)cc1 (stereo not given) 2.44%, CCN(C(=O)COC(=O)c1sccc1C)c1c(N)n(Cc2ccccc2)c(=O)[nH]c1=O -3.78%, Cn1c(SCC(=O)Nc2nccs2)nnc1-c1cccnc1 -6.93%, COc1ccc(NC(=O)ON=C2c3ccccc3-c3ccccc32)cc1 -8.43%, C[C@@H]1CN([C@H](C)CO)S(=O)(=O)c2ccc(C#C[C@@H](C)O)cc2O[C@@H]1CN(C)Cc1ccc(-c2ccccc2)cc1 -3.99%, CC(C)Oc1ccc(CCc2n[nH]c(=S)n2Cc2ccccc2)cc1 -8.99%, CCN(CC)C(=O)C1CCCN(Cc2cccc(Cl)c2)C1 (stereo not given) -16.8%, CN(C)c1ccnc(Nc2ccc(F)cc2)c1C#N -0.535%, NC(CSC(c1ccccc1)(c1ccccc1)c1ccc(-c2ccccc2)cc1)C(=O)O (stereo not given) -12.6%, CN(C)CCNC(=O)c1ccc(-c2cn3c(-c4ccc(Oc5ccccc5)cc4)cnc3cn2)cc1 -16.6%, CC1=C(C(=O)N2CCOCC2)CC(CC(=O)NCc2ccco2)C(=O)N1Cc1ccc(F)cc1 (stereo not given) -9%, CC(=O)c1nn(-c2ccccc2)c(=Nc2ccccc2)cc1C -4.39%, COC(=O)C1(C(=O)OC)C[C@H](c2ccccc2)N(Cc2ccccc2OC)[C@@H]1c1ccccc1 -15.2%, Cc1ccc(S(=O)(=O)/N=C(/Nc2ccccn2)c2ccc(Cl)cc2)cc1 -1.19%, CCC(C(=O)NCc1ccccc1)n1c(Cc2cc(F)cc(F)c2)nc2ccccc21 (stereo not given) 2.43%, Cc1ccc(Sc2ccc(NC(=O)c3ccc(F)cc3)cc2C#N)cc1 -2.21%, O=C(COC(=O)c1ccc(O)cc1)Nc1nccs1 -1.48%, CCOC1=C2[C@H]([C@H]3C(=O)N(c4ccccc4)C(=O)[C@H]3C1)[C@@H](c1ccccc1)N(S(=O)(=O)c1ccc(C)cc1)[C@H]2c1ccccc1 1.42%, Cc1c(Br)cc(C(=O)N2CCCCCC2)c(C)c1C -5.8%, FC(F)(F)Oc1ccccc1C(c1nnnn1C1CCCCC1)N1CCN(C/C=C/c2ccccc2)CC1 (stereo not given) -10.7%, O=C(CNc1ccc(F)cc1F)NC(=O)NCc1ccco1 -20.1%, C#CCN(C[C@H]1[C@H](OC(=O)NC2CCCC2)[C@H](OC(=O)NC2CCCC2)C[C@H]2C(=O)N(c3ccccc3)C(=O)[C@@H]12)S(=O)(=O)c1ccc(C)cc1 -0.644%, Cc1ccc(S(=O)(=O)N[C@H]2CCC[C@@H]2O)cc1 -13.6%, Cc1ccc(-n2c(Cc3cccs3)nnc2SCC(=O)OC(C)C)cc1 -2.98%, O=C(CSc1nc2ccccc2o1)N1CCN(c2ccccc2)CC1 -6.93%, CC1CCN(C(=S)NC(=O)c2ccccc2Br)CC1 -2.34%, O=S(=O)(c1ccc(-c2ccccc2)cc1)N1CCCC1 -5.48%, Cc1ccc(-c2nn(-c3ccccc3)cc2/C=C/C(=O)Nc2cccc(S(N)(=O)=O)c2)cc1 -5.39%, O=Nc1c(O)cc(O)c2ccccc12 -5.49%, COc1ccc(C(C)(O)c2nc(-c3ccc(C)c(C)c3)cs2)cc1 (stereo not given) -4.12%, COCCCNc1ccn2nc(-c3ccc(CC(C)C)cc3)cc2n1 -1.25%, CCCS(=O)(=O)NC(=O)C1(C)CCN(C(=O)c2sccc2C)C1 (stereo not given) -7.96%, CNc1cc(-c2c(OC)cccc2OC)ncn1 -6.78%, Cc1cccc(C)c1-n1nnnc1C1(C)CCC(=O)N1CCOc1ccccc1 (stereo not given) -8.78%

Potency, active:
COc1ccc(-c2cc(C(=O)NC(Cc3c[nH]c4ccccc34)C(=O)O)c(C)o2)cc1OC (stereo not given) 13.4 µM, C1=C(CCNc2ncnc3c2cnn3-c2ccccc2)CCCC1 3.36 µM, Cc1cccc(N2C(=O)SC(SC(=Nc3ccccc3)Nc3ccccc3)C2=O)c1 (stereo not given) 15 µM, O=C(CC1SC(=Nc2ccccc2)N(Cc2ccccn2)C1=O)Nc1cccc(Cl)c1 (stereo not given) 29.9 µM, O=c1[nH]c2ccccc2n2c(-c3ccccc3)nnc12 0.947 µM, O=C(C1CC(=O)N(c2ccc(F)cc2)C1)N1CCN(c2ccccc2)CC1 (stereo not given) 18.9 µM, Oc1c(C(c2ccccn2)N2CCOCC2)ccc2cccnc12 (stereo not given) 9.47 µM, Cc1cc(NC(=O)CSc2nc3cc(Cl)ccc3c(=O)n2Cc2ccco2)no1 21.2 µM, O=C(c1ccccc1Oc1ccccc1)N1CCN(c2ccc(F)cc2)CC1 26.7 µM, Cc1ccc(OCc2nc(C#N)c(N3CCCC3)o2)cc1 5.32 µM
